Experiment [1] in a line: NCI Yeast Anticancer Drug Screen. Data for the rad50 strain (AID 155).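 Note: 0% = growth of vehicle-only cultures of the same strain.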 The conditions noted are these: S. cerevisiae rad50 strain growth inhibition, active compounds read high. Put shortly: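 Compounds were tested on a yeast strain with an engineered DNA damage repair alteration; the reported value is growth inhibition normalised to vehicle treatment.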
Experiment [2] in a line: NCI Yeast Anticancer Drug Screen. Data for the mec2-1 strain (AID 157). The conditions noted are these: S. cerevisiae mec2-1 strain, active compounds read high. Put shortly:
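Cells of the genetically defined mec2-1 yeast strain are incubated with test compound. Inhibition of growth is calculated against vehicle-treated controls.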

Experiment [3] is described as follows: NCI Yeast Anticancer Drug Screen. Data for the sgs1 mgt1 strain (AID 161).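 Note: 0% = growth of cultures given vehicle only.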 The conditions noted are these: S. cerevisiae sgs1 mgt1 strain, active compounds read high. A digest of the protocol:
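Test agents were incubated with a DNA-repair-mutant yeast strain. Growth was then read and compared against vehicle-treated controls.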

Experiment [4] can be described thus: NCI Yeast Anticancer Drug Screen. Data for the cln2 rad14 strain (AID 165).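 Note: 0% = growth equal to vehicle treated cultures.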 The conditions noted are these: S. cerevisiae cln2 rad14 strain, active compounds read high. A digest of the protocol: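 The screen exposed genetically defined yeast (cln2 rad14) to test compounds and scored growth inhibition relative to vehicle-treated controls.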
Experiment [5] can be described thus: NCI Yeast Anticancer Drug Screen. Data for the bub3 strain (AID 167). The conditions noted are these: S. cerevisiae bub3 mutant strain, active compounds read high. A digest of the protocol:
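Growth of a checkpoint-deficient yeast mutant is measured after compound exposure. Values represent inhibition relative to vehicle.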

Experiment [6] in a line: NCI Yeast Anticancer Drug Screen. Data for the mlh1 rad18 strain (AID 175). The conditions noted are these: S. cerevisiae mlh1 rad18 strain growth inhibition, active compounds read high. A digest of the protocol:
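Compound-treated yeast growth, normalised to vehicle controls. Strain bears defined DNA repair mutations.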

Where [7] appears, read: at 5.0 µM (retest, dose inferred, filed as 0.5).
Where [8] appears, read: at 50.0 µM (retest, dose inferred, filed as 5.0).

“And” between values parts separate entries of the source, which are not always exact repeats. Identical values can stand only once. About 79,000 compounds went through this panel and 15% of them were active in at least one assay; those are over-represented in the sample as a whole. Values without a mark were called inactive. The source made the active and inactive calls. Cut-off read from the data, not from the text of the source: active = growth inhibition above about 70%; inactive = the rest.

In PubChem BioAssay (NCI) one finds growth inhibition data, which are given here for 17 molecules.

For `CC(C)NC(=O)C(C)O` (stereo not drawn), the growth inhibition in experiment [1] (setting [7]) was 4%; in experiment [1] (setting [8]) it was 14%; in experiment [2] (setting [7]) it was 1%; in experiment [2] (setting [8]), 2%; in experiment [3] (setting [7]), 2%; in experiment [3] (setting [8]), 5%. The growth inhibition in experiment [4] (setting [7]) is 2%; in experiment [4] (setting [8]), 3%; in experiment [5] (setting [7]) it was 6%; in experiment [5] (setting [8]), -2%; in experiment [6] (setting [7]), 2%; in experiment [6] (setting [8]) it was 10%.

As to `CCC(=O)c1ccc([N+](=O)[O-])o1`, the growth inhibition in experiment [1] (setting [7]) is 12%; in experiment [1] (setting [8]), 97% (active); in experiment [2] (setting [7]), 5%; in experiment [2] (setting [8]), 99% (active); in experiment [3] (setting [7]) it was 13%; in experiment [3] (setting [8]) it was 100% (active). Further, the growth inhibition is -6% in experiment [4] (setting [7]); 99% (active) in experiment [4] (setting [8]); 13% in experiment [5] (setting [7]); 100% (active) in experiment [5] (setting [8]); 3% in experiment [6] (setting [7]); 98% (active) in experiment [6] (setting [8]).

In the case of `CCCCOc1ccc2nc3cc(Cl)ccc3c(Cl)c2n1`, the growth inhibition is 1.85% and -16.5% in experiment [1] (at 50.0 µM); -10.8% and -43.5% in experiment [2] (at 50.0 µM); -9.75% and 22.9% in experiment [3] (at 50.0 µM); 5.7% and 17.4% in experiment [4] (at 50.0 µM); -12.2% and 8.6% in experiment [5] (at 50.0 µM); 25.8% and 3.55% in experiment [6] (at 50.0 µM).

`N#Cc1c(-c2ccccc2)cc(-c2ccccc2)n(C2OC(CO)C(O)C(O)C2O)c1=O` (stereo not drawn): the growth inhibition in experiment [1] (at 50.0 µM) is -14.6% and -8.2%; in experiment [2] (at 50.0 µM) it was -2.85% and -9.1%; in experiment [3] (at 50.0 µM), 4.85% and -5.85%; in experiment [4] (at 50.0 µM), 1.2% and 12.4%; in experiment [5] (at 50.0 µM), 5.65% and 8.3%; in experiment [6] (at 50.0 µM) it was -7.95% and -10.8%.

For the molecule `Cc1ccccc1N=NC(C#N)C#N`, the growth inhibition in experiment [1] (setting [7]) was 82% (active); in experiment [1] (setting [8]), 99% (active); in experiment [2] (setting [7]) it was 40%; in experiment [2] (setting [8]) it was 100% (active); in experiment [4] (setting [7]) it was 39%; in experiment [4] (setting [8]) it was 99% (active). For the same molecule, the growth inhibition is 68% in experiment [5] (setting [7]), 100% (active) in experiment [5] (setting [8]), 78% (active) in experiment [6] (setting [7]) and 99% (active) in experiment [6] (setting [8]).

`CN(C)CNC(=S)S`: the growth inhibition in experiment [1] (setting [7]) was 98% (active); in experiment [1] (setting [8]), 99% (active); in experiment [2] (setting [7]), 97% (active); in experiment [2] (setting [8]), 100% (active); in experiment [3] (setting [7]), 100% (active); in experiment [3] (setting [8]) it was 100% (active). In addition, the growth inhibition in experiment [4] (setting [7]) is 97% (active); in experiment [4] (setting [8]), 51%; in experiment [5] (setting [7]) it was 99% (active); in experiment [5] (setting [8]), 100% (active); in experiment [6] (setting [7]) it was 97% (active); in experiment [6] (setting [8]), 98% (active).

Take `CCOC(=O)C(NC(C)=O)C(=O)c1ccccc1` (stereo not drawn): the growth inhibition in experiment [1] (setting [7]) is -3%; in experiment [1] (setting [8]) it was 6%; in experiment [2] (setting [7]), -3%; in experiment [2] (setting [8]), -4%; in experiment [3] (setting [7]), 0%; in experiment [3] (setting [8]) it was -1%. The growth inhibition is 11% in experiment [4] (setting [7]); -4% in experiment [4] (setting [8]); 2% in experiment [5] (setting [7]); -1% in experiment [5] (setting [8]); -35% in experiment [6] (setting [7]); -6% in experiment [6] (setting [8]).

Turning to `CC(O)COc1ccc(C2CCCCC2)cc1` (stereo not drawn), the growth inhibition in experiment [1] (at 50.0 µM) was 27.9% and 8%; in experiment [2] (at 50.0 µM), 10.4% and -21.6%; in experiment [3] (at 50.0 µM) it was 7.3% and 16.4%; in experiment [4] (at 50.0 µM) it was -10.2% and -25.9%; in experiment [5] (at 50.0 µM) it was -2.55% and -5.5%; in experiment [6] (at 50.0 µM), -11.6% and 13%.

Consider `CC(=O)Oc1c(Br)cc(Br)cc1C(OC(C)=O)OC(C)=O`, for which the growth inhibition is 20% in experiment [1] (setting [7]); 96% (active) in experiment [1] (setting [8]); 8% in experiment [2] (setting [7]); 87% (active) in experiment [2] (setting [8]); 19% in experiment [3] (setting [7]); 99% (active) in experiment [3] (setting [8]). The growth inhibition was 3% in experiment [4] (setting [7]); 52% in experiment [4] (setting [8]); 6% in experiment [5] (setting [7]); 99% (active) in experiment [5] (setting [8]); -5% in experiment [6] (setting [7]); 93% (active) in experiment [6] (setting [8]).

`O=C1C=CC(=O)C2=C1CC=CC2`: the growth inhibition in experiment [1] (setting [7]) was -12%; in experiment [1] (setting [8]) it was 99% (active); in experiment [2] (setting [7]) it was -2%; in experiment [2] (setting [8]), 99% (active); in experiment [3] (setting [7]), 29%; in experiment [3] (setting [8]), 100% (active). Further, the growth inhibition in experiment [4] (setting [7]) was -6%; in experiment [4] (setting [8]), 75% (active); in experiment [5] (setting [7]), 26%; in experiment [5] (setting [8]), 100% (active); in experiment [6] (setting [7]), 48%; in experiment [6] (setting [8]) it was 97% (active).

Turning to `CC(C)c1ccc2c(c1)CC[C@H]1[C@](C)(C#N)CCC[C@]21C`, the growth inhibition in experiment [1] (at 50.0 µM) was 1.1% and 0.25%; in experiment [2] (at 50.0 µM), -20.8% and -11.4%; in experiment [3] (at 50.0 µM), 0.6% and -17.2%; in experiment [4] (at 50.0 µM) it was -28.4% and -20.4%; in experiment [5] (at 50.0 µM), 1.25% and 13.2%; in experiment [6] (at 50.0 µM), 9.85% and 34.7%.

Take `C/C(=N\NC(=O)c1ccncc1)c1ccc(F)cc1`: the growth inhibition in experiment [1] (at 50.0 µM) was 3.95% and -7.7%; in experiment [2] (at 50.0 µM), 9.55% and -14.3%; in experiment [3] (at 50.0 µM), 4.15% and -16.4%; in experiment [4] (at 50.0 µM), 3.85% and 0.7%; in experiment [5] (at 50.0 µM), 5.5% and -28.4%; in experiment [6] (at 50.0 µM), 14.3% and -4.6%.

For the molecule `O=C(O)/C=C/c1ccc(Cl)cc1`, the growth inhibition was 16.8% and 8.15% in experiment [1] (at 50.0 µM); -8.8% and -22.6% in experiment [2] (at 50.0 µM); 16.8% and 2.3% in experiment [3] (at 50.0 µM); -35.3% and -6.2% in experiment [4] (at 50.0 µM); -3.9% and -3.4% in experiment [5] (at 50.0 µM); 26.9% and 13.4% in experiment [6] (at 50.0 µM).

Regarding `O=C1CC2(CC=CCC23OCCO3)CC(CI)O1` (stereo not drawn), the growth inhibition is -14.1% and 7.75% in experiment [1] (at 50.0 µM); -8.25% and -1.25% in experiment [2] (at 50.0 µM); 3.1% and 24.8% in experiment [3] (at 50.0 µM); 5.9% and 5.1% in experiment [4] (at 50.0 µM); -10.2% and 10.9% in experiment [5] (at 50.0 µM); 10.7% and 9.55% in experiment [6] (at 50.0 µM).

In the case of `Oc1ccc(Cc2ccc(Cl)cc2)c(O)c1`, the growth inhibition in experiment [1] (setting [7]) was 3%; in experiment [1] (setting [8]) it was 98% (active); in experiment [2] (setting [7]), -5%; in experiment [2] (setting [8]) it was 99% (active); in experiment [3] (setting [7]), -1%; in experiment [3] (setting [8]), 99% (active). Also, the growth inhibition in experiment [4] (setting [7]) is 0%; in experiment [4] (setting [8]) it was 98% (active); in experiment [5] (setting [7]) it was -2%; in experiment [5] (setting [8]), 99% (active); in experiment [6] (setting [7]) it was -33%; in experiment [6] (setting [8]) it was 98% (active).

For the molecule `CN(C)c1ccc(SC#N)cc1`, the growth inhibition in experiment [1] (setting [7]) is -4%; in experiment [1] (setting [8]), 92% (active); in experiment [2] (setting [7]) it was 2%; in experiment [2] (setting [8]), 85% (active); in experiment [3] (setting [7]) it was -2%; in experiment [3] (setting [8]), 86% (active). Moreover, the growth inhibition was 3% in experiment [4] (setting [7]); 51% in experiment [4] (setting [8]); 16% in experiment [5] (setting [7]); 95% (active) in experiment [5] (setting [8]); -20% in experiment [6] (setting [7]); 87% (active) in experiment [6] (setting [8]).

Take `CCC(CC)(c1ccccc1)C(O)c1ccccc1` (stereo not drawn): the growth inhibition was 11% in experiment [1] (setting [7]); 94% (active) in experiment [1] (setting [8]); -1% in experiment [2] (setting [7]); 98% (active) in experiment [2] (setting [8]); 6% in experiment [3] (setting [7]); 98% (active) in experiment [3] (setting [8]). Besides, the growth inhibition in experiment [5] (setting [7]) was 6%; in experiment [5] (setting [8]), 94% (active); in experiment [6] (setting [7]) it was 2%; in experiment [6] (setting [8]) it was 96% (active).
